# PubChem BioAssay
# Assay: adipocyte viability effects, profiling panel, cell-based, 3T3-L1 adipocytes, calcein-AM fluorescence, 48 h, basal (AID 1163); note: test concentration not given here
# Conditions: 3T3-L1 adipocytes viability, higher = more signal
row,Compound,z-score
1,[N-]=[N+]=NCc1ccccc1[C@@H]1OC(c2ccc(OCCCO)cc2)=N[C@]1(CCS(=O)(=O)c1ccccc1)C(=O)O,-0.801
2,CC1CC/C=C\[C@H]2OC34C=CCN(c5ccc(Cl)cc5)C(=O)[C@H]3N(C(C)CO)C(=O)[C@]4(C)C2C(=O)O1 (stereo not given in full),-0.761
3,C=CC[C@]1(C(=O)N2CCCCC2)N=C(c2ccc(OCCCO)cc2)O[C@H]1c1ccccc1CN=[N+]=[N-],0.132
4,COc1ccc([Si](C)(C)[C@H]2[C@H](CC(=O)N3CCC[C@H]3CO)O[C@@]3(C(=O)N(Cc4ccc(N5CCOC5=O)cc4)c4ccccc43)[C@@H]2C)cc1,0.722
5,Cc1cc(C)c(C(O)C2C=CC3C(=O)N(c4ccccc4)C(=O)C3N2Nc2ccccc2F)c(C)c1 (stereo not given),-0.89
6,CC[C@@H]1O[Si](C(C)C)(C(C)C)c2c1cc(-c1cc(C)c(OC)c(C)c1)nc2-c1ccc(Oc2ccccc2)cc1,-0.25
7,O[C@@H](Cc1ccccc1)[C@@H](/C=C/C1CC1)N(CC#Cc1ccccc1)Cc1ccccc1Br,-0.667
8,COC(=O)C/C=C/C[C@]1(O)C(=O)N(C)c2ccccc21,0.349
9,C=CC[C@@]1(C(=O)NCCCOC)N=C(c2ccc(OCCCO)cc2)O[C@@H]1c1ccccc1N=[N+]=[N-],0.0373
10,COC(=O)[C@@H]1N=C(c2ccc(OCCCO)cc2)O[C@@H]1C,-0.317
11,CCCC=C(CCC)[C@@H](NC(=O)c1cccs1)c1ccc(C(=O)OC)cc1,-0.302
12,COc1cc(NN2C(C(O)c3cc(OC)c(OC)c(OC)c3)C=CC3C(=O)N(C)C(=O)C32)cc(OC)c1OC (stereo not given),-0.919
13,COc1cc(OC)c(C(O)C2C=CC3C(=O)N(Cc4ccccc4)C(=O)C3N2n2cnnc2)cc1Br (stereo not given),0.767
14,C=CCC(OC(C)=O)[C@@H]1[C@@H](N(Cc2cc3ccccc3o2)C(=O)Cc2ccc(F)cc2)c2cc(OCCCO)ccc2N1C(=O)Cc1ccc2ccccc2c1 (stereo not given in full),-0.136
15,COc1ccc(CCNC(=O)[C@@H]2c3ccccc3C(=O)N(C3CCCCC3)[C@H]2c2ccc(CO)cc2)cc1,1.1
16,C[N+](C)(C)CCCC[C@@H]1NC(=O)[C@@H]2C[C@H](C(=O)NCCCCCCN)[C@H](c3cccc(OCCO)c3)N2C1=O,1
17,O=C1C2C=CC(C(O)C3CC=CCC3)N(Nc3ccccc3)C2C(=O)N1c1ccccc1 (stereo not given),-0.0629
18,O=C1C2C=CC(C(O)c3ccco3)N(Nc3ccccc3F)C2C(=O)N1c1ccccc1 (stereo not given),-0.912

row,Compound,z-score
1,COC(=O)c1c(CC[C@@H](CO)NC(=O)N2CCC[C@H]2Cn2cc(C3(O)CCCCC3)nn2)oc(C(C)=O)c1C(=O)OC,0.209
2,C=C(/C(=C/C[C@H](OC(=O)c1ccncc1)c1ccc(CO)o1)c1cnc2ccccc2c1)C(C)C,0.521
3,COCC(=C=CC[C@H](O)c1ccccc1OCCO)C[C@H](O)c1ccccn1,0.381
4,CC(C)c1ccc(NN2C(C(O)c3ccc(F)cc3)C=CC3C(=O)N(c4ccccc4)C(=O)C32)cc1 (stereo not given),-1.37
5,CO[C@H]1O[C@H](CO)[C@@H](OC(=O)Nc2ccc3c(c2)OCO3)[C@H](OC(=O)Nc2ccc3c(c2)OCO3)[C@@H]1OC(=O)Nc1ccc2c(c1)OCO2,0.0003
6,CCCNC(=O)[C@@H]1c2ccccc2C(=O)N(Cc2ccc(OC(F)(F)F)cc2)[C@H]1c1ccc(CO)cc1,0.385
7,CCOC(=O)C[C@H]1[C@H](OC(=O)c2cc3ccccc3oc2=O)[C@@H](NC(=O)c2ccccc2)c2cc(OCCCO)ccc2N1C(=O)c1ccccc1,1.36
8,CCCNC(=O)[C@@]1(C)c2ccccc2C(=O)N(c2ccc(C)cn2)[C@H]1c1ccc(CO)cc1,0.343
9,CC(C)C(O)C1C=CC2C(=O)N(c3ccccc3)C(=O)C2N1Nc1ccccc1 (stereo not given),-0.68
10,CCCCC(CC)C(O)C1C=CC2C(=O)N(c3ccccc3)C(=O)C2N1Nc1ccc(C#N)cc1 (stereo not given),-0.494
11,COc1ccc(CCNC(=O)[C@@]2(Cc3ccccc3I)c3ccccc3C(=O)N(C3CCCCC3)[C@H]2c2ccc(CO)cc2)cc1,2.42
12,[N-]=[N+]=Nc1ccccc1C[C@@]1(C(N)=O)N=C(c2ccc(OCCCO)cc2)O[C@@H]1c1ccccc1N=[N+]=[N-],1.08
13,C=CCN1C(=O)[C@]2(CCS(=O)(=O)c3ccccc3)N=C(c3ccc(OCCCO)cc3)O[C@@H]2c2ccccc21,0.142
14,NC(=O)NCC#Cc1ccc2c(c1)[C@]1(C(=O)N2)[C@H](c2ccccc2OCCO)N2[C@H](c3ccccc3)[C@H](c3ccccc3)OC(=O)[C@H]2[C@@H]1C(=O)O,-0.161
15,NCCCCCNC(=O)[C@H]1C[C@H]2C(=O)N3CCC[C@H]3C(=O)N2[C@H]1c1cccc(OCCO)c1,0.101
16,COc1ccc([Si](C)(C)[C@@H]2[C@@H](CCO)O[C@]3(C(=O)N(Cc4cccc(NC(=O)[C@H](C)O)c4)c4ccccc43)[C@H]2C)cc1,-0.578
17,CCCCN1CC=CC23O[C@@H]4/C=C\CCCOC(=O)C4[C@H]2C(=O)N(CCO)[C@@H]3C1=O (stereo not given in full),1.63
